Experimental data published in the supplement of paper PMC6555819.

How the values were obtained:
Experiment in all cases: PBM binding z-score (relative to random genomic background probes); higher = stronger binding; sequences stand for … in GC…GCGATTGACAGCGTAGAATGAAGG
[1] = tested on: PPARg:RXRa DBDmut IVT, anti-RXR (DBD mutation: RXRa K156A/R161A, NR concentration 270 nM, RXRa partner concentration 90 nM)
Summary of the method: (§1)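 Binding z-scores were set against random background probes. The data came from custom Agilent 4×180K protein-binding microarrays carrying double-stranded probes with 34-nt variable regions, incubated 1 h with ligand-free nuclear receptor dimers. Partner-specific antibodies detected binding, and scanned fluorescence was regression-normalized.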

[2] = tested on: PPARg:RXRa IVT, anti-PPARg (NR concentration 270 nM, RXRa partner concentration 90 nM)
Summary of the method: as §1

[3] = tested on: PPARg DBDmut:RXRa IVT, anti-PPARg (DBD mutation: PPARg1 K132A/R137A, NR concentration 270 nM, RXRa partner concentration 90 nM)
Summary of the method: as §1

[4] = tested on: PPARg DBDmut IVT, anti-PPARg (DBD mutation: PPARg1 K132A/R137A, NR concentration 270 nM)
Summary of the method: as §1

[5] = tested on: PPARg homodimer (NR concentration 180 nM)
Summary of the method: as §1

[6] = tested on: PXR:RXRa (NR concentration 270 nM, RXRa partner concentration 90 nM)
Summary of the method: as §1

[7] = tested on: PXR homodimer (NR concentration 270 nM)
Summary of the method: as §1

[8] = tested on: RARa:RXR (NR concentration 270 nM, RXRa partner concentration 90 nM)
Summary of the method: as §1

[9] = tested on: RARa homodimer (NR concentration 270 nM)
Summary of the method: as §1

[10] = tested on: RARb:RXRa (NR concentration 270 nM, RXRa partner concentration 90 nM)
Summary of the method: as §1

[11] = tested on: RARb homodimer (NR concentration 270 nM)
Summary of the method: as §1

[12] = tested on: RARg:RXRa (NR concentration 270 nM, RXRa partner concentration 90 nM)
Summary of the method: as §1

[13] = tested on: RARg homodimer (NR concentration 270 nM)
Summary of the method: as §1

[14] = tested on: RXRa DBDmut IVT, anti-RXR (DBD mutation: RXRa K156A/R161A, NR concentration 90 nM)
Summary of the method: as §1

[15] = tested on: RXRa homodimer (NR concentration 180 nM)
Summary of the method: as §1

[16] = tested on: THRa:RXRa (NR concentration 90 nM, RXRa partner concentration 90 nM)
Summary of the method: as §1

[17] = tested on: THRa homodimer (NR concentration 90 nM)
Summary of the method: as §1

[18] = tested on: VDR homodimer (NR concentration 270 nM)
Summary of the method: as §1

| Sequence | PBM binding z-score [1] | PBM binding z-score [2] | PBM binding z-score [3] | PBM binding z-score [4] | PBM binding z-score [5] | PBM binding z-score [6] | PBM binding z-score [7] | PBM binding z-score [8] | PBM binding z-score [9] | PBM binding z-score [10] | PBM binding z-score [11] | PBM binding z-score [12] | PBM binding z-score [13] | PBM binding z-score [14] | PBM binding z-score [15] | PBM binding z-score [16] | PBM binding z-score [17] | PBM binding z-score [18] |
| --- | --- | --- | --- | --- | --- | --- | --- | --- | --- | --- | --- | --- | --- | --- | --- | --- | --- | --- |
| TCTTGTAGATCAATAGAGGGTAAGAAAGTGCGCT | 1.96 | 0.858 | 0.311 | 0.811 | 0.572 | 0.854 | -0.0819 | 0.841 | 0.388 | 0.184 | 0.255 | 0.119 | 0.175 | 1.1 | 0.491 | 0.828 | -0.673 | 0.445 |
| CGTCAAAGTGCAAGGTAACGTAACAGAAAGCAGC | 0.0283 | 0.682 | -0.0131 | -0.0811 | 0.153 | 0.149 | -0.225 | 0.344 | -0.0833 | 2.05 | 0.846 | 0.771 | 1.24 | 1.21 | 0.508 | 1.08 | 0.0291 | 0.017 |
| ACTATTCGTTGACTTAGGGCAACCGATACGACGC | -0.214 | 0.623 | 1.11 | 1.54 | 0.718 | 0.152 | 0.211 | 0.392 | 0.76 | 0.866 | 0.887 | 0.792 | 0.996 | 0.445 | 0.633 | 0.912 | 0.963 | 0.261 |
| GCTATTAGTAGAAAGGGCAACCGAATGATTCTCG | 0.164 | 0.803 | 0.319 | 0.449 | 1.28 | 0.256 | -0.0739 | 0.703 | 1.09 | 1.96 | 1.83 | 0.904 | 1.32 | 0.538 | 0.634 | 0.234 | -0.401 | -0.301 |
| GGAACGAGAGCAAAGTTGATAGCATCTGTCGACG | 0.164 | 0.909 | -1.31 | -0.755 | -0.156 | -0.47 | -0.418 | -0.331 | -1.16 | -0.296 | -0.806 | -0.113 | -0.0315 | -0.36 | 0.334 | -0.711 | -1.35 | -0.396 |
| ATCTCTAGGTAAGACTCAATTCAGTGAAGAACGC | 1.93 | 0.919 | 0.318 | 1.1 | 0.738 | -0.0296 | 0.798 | 0.462 | 1.25 | 0.115 | 0.0312 | 0.0724 | 0.455 | 0.244 | 0.0675 | 0.381 | 0.522 | 0.603 |
| CCTACTGGGCCAAAAAGATCATTGATGCCGATAA | 3.14 | 2.44 | -0.679 | -0.158 | 0.38 | -0.395 | -0.298 | -0.562 | 0.184 | -0.239 | -0.443 | -0.189 | 0.104 | -0.443 | -0.145 | -0.348 | -0.71 | -0.266 |
| CCGACTGGGGTAGAAAGGTTACCATACCATCCGG | 0.466 | 1.2 | -1.23 | -0.59 | 1.69 | 1.32 | -0.0597 | 2.45 | 0.375 | 1.72 | 2.13 | 1.97 | 1.04 | -1.26 | 2.35 | 1 | -0.443 | -0.2 |
| GCATATAGGTAATACAAGGTGACAGTCCGATTGT | 4.45 | 3.54 | 1.4 | 0.834 | 0.847 | 0.242 | 0.189 | 1.36 | 0.735 | 0.42 | 0.679 | 0.651 | 0.825 | 0.299 | 0.86 | 4.15 | 0.967 | 0.0173 |
| CAAACTACGTCAAAGGTCAAAGTCGAGCCAACCA | 0.954 | 3.98 | 7.78 | 3.09 | 4.03 | 5.6 | 1.77 | 6.64 | 2.88 | 4.73 | 4.68 | 6.1 | 5.88 | 1.66 | 7.92 | 3.5 | 0.927 | 2.36 |
| TCTTGGAGATCAACAGGAGGTTAAGAAAGATCGA | 0.986 | 0.364 | 0.0727 | 0.526 | -0.163 | 1.09 | -0.208 | 1.41 | -0.417 | 0.374 | 0.488 | 1.9 | 0.145 | 0.185 | 1.3 | 1.14 | -0.452 | -0.283 |
| TCTTTTAGATCAAGCAGGTTAAGAAAGCCTGAGT | 1.41 | 0.619 | 0.997 | 1.17 | -0.29 | 0.774 | 0.132 | 0.889 | -0.0558 | 0.269 | 0.0271 | 0.216 | 0.212 | 1.19 | 0.49 | 0.401 | -0.436 | 0.0126 |
| CCTTACGGCTCACGAGGTTATAGCACGACGAGCG | -0.0471 | -0.209 | -0.288 | 0.282 | 0.161 | 0.289 | 0.226 | 0.918 | 0.403 | 0.347 | 0.414 | 0.351 | 0.335 | 0.229 | 0.925 | 1.39 | 0.522 | 0.564 |
| GCTCGGAGGACAACGTCAGAGCTTTGTCCGTAGA | -0.91 | -0.67 | -2 | -1.23 | -2.11 | -0.976 | -1.16 | -1.29 | -1.57 | 0.852 | -0.35 | -0.399 | 0.158 | 0.00939 | -0.87 | 0.242 | -0.468 | -0.803 |
| GTACCAAGGTGACTAGGTCGTTGATGAGTAGGCG | 1.99 | 3.81 | 0.227 | -0.333 | 0.145 | 0.12 | -0.403 | 0.639 | 0.0203 | 1.55 | 0.945 | 0.955 | 0.808 | -0.648 | 0.837 | 1.87 | 0.333 | 0.099 |
